Molecules are shown by their SMILES. A number with no mark means an inactive call.

Among the data in the supplement of paper PMC6518042 are DuctApe activity index values, retold here.

For the first assay, the system named is Pectobacterium parmentieri SCC3193. The assay can be described thus: DuctApe activity index (growth/respiration on compound as sole nutrient source, blank-subtracted) (activity index (0-3)); higher = stronger utilization of the compound, active = 3 or more. Conditions: nutrient role (plate category): carbon. The method, then:
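Biolog Phenotype Microarray plates PM1, PM2A (carbon), PM3 (nitrogen) and PM4 (phosphorus/sulfur) inoculated with P. parmentieri SCC3193 in M9-C minimal salts medium with Biolog dye A, and read in the OmniLog for 46 h. Each well was tested in triplicate and the experiment was run twice. DuctApe computed a blank-subtracted activity index (AV, 0-3) from the mean curves; growth is positive at AV >= 3 and negative at AV <= 2.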
As for `O=C(O)CC(=O)O` [Malonic acid], the DuctApe activity index was 0. On to `OC[C@H]1O[C@@H](O[C@H]2[C@H](O)[C@@H](O)[C@H](O[C@H]3[C@H](O)[C@H](O)[C@H](O[C@@H]4[C@H](O)[C@H](O)[C@H](O)O[C@@H]4CO)O[C@@H]3CO)O[C@@H]2CO)[C@@H](O)[C@@H](O)[C@@H]1O` [Mannan], for which the DuctApe activity index is 0. Consider `O=C(O)[C@H]1OC(O)[C@H](O)[C@@H](O)[C@@H]1O` (stereo partly drawn) [D-Glucuronic acid], for which the DuctApe activity index was 0. Consider `O=C(O)[C@H](O)[C@@H](O)C(=O)O` [L-Tartaric acid], for which the DuctApe activity index is 0. With `C[N+](C)(C)CC(O)CC(=O)[O-]` (racemic) [D,L-Carnitine], the DuctApe activity index is 0. In the case of `NCC(=O)N[C@@H](CC(=O)O)C(=O)O`, the DuctApe activity index is 0.

Consider `CSCC[C@H](N)C(=O)O` [L-Methionine], for which the DuctApe activity index was 0.

For the compound `O=CO` [Formic acid], the DuctApe activity index is 2. `O=C(CO)CO` [Dihydroxyacetone]: the DuctApe activity index is 1. Consider `OC[C@H]1OC(O[C@H]2[C@H](O)[C@@H](O)C(O[C@H]3[C@H](O)[C@@H](O)[C@@H](O)O[C@@H]3CO)O[C@@H]2CO)[C@H](O)[C@@H](O)[C@@H]1O` (stereo not given in full) [Dextrin], for which the DuctApe activity index is 0. Take `OC[C@H]1O[C@H](O[C@H]2O[C@H](CO)[C@@H](O)[C@H](O)[C@H]2O)[C@H](O)[C@@H](O)[C@@H]1O` [D-Trehalose]: the DuctApe activity index was 3 (active).

For `OCc1ccccc1O[C@@H]1O[C@H](CO)[C@@H](O)[C@H](O)[C@H]1O` [Salicin], the DuctApe activity index is 3 (active). Regarding `O=C(O)/C=C/C(=O)O` [Fumaric acid], the DuctApe activity index is 3 (active).

Take `CCC(=O)O` [Propionic acid]: the DuctApe activity index was 0. On the same count and under the same terms, in the case of `O=C(O)CC(O)(CC(=O)O)C(=O)O` [Citric acid] it was 2. Turning to `OC[C@H]1OC(O)[C@H](O)[C@@H](O)[C@H]1O` (stereo partly drawn) [D-Galactose], the DuctApe activity index was 3 (active).

With `N[C@H](CC(=O)O)C(=O)O` [D-Aspartic acid], the DuctApe activity index is 3 (active). Take `O=C(O)c1ccc(O)cc1` [4-Hydroxybenzoic acid]: the DuctApe activity index was 0.

With `NCCCC(=O)O` [g-Amino-N-Butyric acid], the DuctApe activity index is 0.

The assay is the same for the next values; noted with them: nutrient role (plate category): nitrogen.
`NC(=O)NC(N)=O` [Biuret]: the DuctApe activity index is 0. On to `NCC(=O)N[C@@H](CCC(N)=O)C(=O)O`, for which the DuctApe activity index is 1. As to `CSCC[C@H](N)C(=O)O` [L-Methionine], the DuctApe activity index was 0.

For the compound `N[C@@H](Cc1c[nH]c2ccccc12)C(=O)O` [L-Tryptophan], the DuctApe activity index is 1. As to `N` [Ammonia], the DuctApe activity index is 0.

In the case of `N[C@@H](Cc1ccc(O)cc1)C(=O)O` [L-Tyrosine], the DuctApe activity index is 0. Regarding `C[C@H](N)C(=O)N[C@H](C(=O)O)[C@@H](C)O`, the DuctApe activity index is 0.

As to `N[C@H](CC(=O)O)C(=O)O` [D-Aspartic acid], the DuctApe activity index is 2.

For the compound `NCCCC(=O)O` [g-Amino-N-Butyric acid], the DuctApe activity index was 1.

The same assay, now with this note: nutrient role (plate category): phosphate & sulphur.
Consider `NCCS` [Cysteamine], for which the DuctApe activity index was 1. The same measure, in the same setting: in the case of `N[C@H](COP(=O)(O)O)C(=O)O` [O-Phospho-D-Serine] it was 2; in that of `N[C@@H](CS(=O)O)C(=O)O` [L-Cysteine Sulfinic acid], 0. With `CSCC[C@H](N)C(=O)O` [L-Methionine], the DuctApe activity index was 1.

For the compound `CCCCS(=O)(=O)O` [Butane Sulfonic acid], the DuctApe activity index was 1.

With `O=C(O)[C@H](O)[C@@H](O)[C@H](O)[C@H](O)COP(=O)(O)O` [6-Phospho-Gluconic acid], the DuctApe activity index was 2. For `Nc1ccn([C@@H]2O[C@H](COP(=O)(O)O)[C@@H](O)[C@H]2O)c(=O)n1` [Cytidine 5`-Monophosphate], the DuctApe activity index is 1. The same measure, in the same setting: in the case of `O=P(O)(O)O[C@H]1O[C@H](CO)[C@@H](O)[C@H](O)[C@@H]1O` [D-Mannose-1-Phosphate] it was 2; in that of `O=c1ccn([C@@H]2O[C@H](CO)[C@@H](O)[C@H]2OP(=O)(O)O)c(=O)[nH]1` [Uridine 2`-Monophosphate], 2; in that of `O=P1(O)OP(=O)(O)OP(=O)(O)O1` [Trimetaphosphate], 2. In the case of `N[C@@H](CSC[C@H](N)C(=O)O)C(=O)O` [Lanthionine], the DuctApe activity index is 1. Consider `O=C(O)C(CO)OP(=O)(O)O` [D-2-Phospho-Glyceric acid], for which the DuctApe activity index is 2.
